# Assay outcomes from PubChem BioAssay.
# A selection: hits, their analogues and other compounds. The true share with any hit is near 2.4%.
# M1 PAM: potentiates human M1 receptor response to acetylcholine; P11229; CHO-K1 hM1, Fluo-8 calcium fluorescence, ACh EC20; 0% = ACh EC20, 100% = maximal ACh; activation, % at 3 µM; 360,000 compounds, 0.088% hits; AID 588819; in the data active means activation above about 19%, passing the limit was not always enough
# Target sequence (P11229 whole entry, looked up): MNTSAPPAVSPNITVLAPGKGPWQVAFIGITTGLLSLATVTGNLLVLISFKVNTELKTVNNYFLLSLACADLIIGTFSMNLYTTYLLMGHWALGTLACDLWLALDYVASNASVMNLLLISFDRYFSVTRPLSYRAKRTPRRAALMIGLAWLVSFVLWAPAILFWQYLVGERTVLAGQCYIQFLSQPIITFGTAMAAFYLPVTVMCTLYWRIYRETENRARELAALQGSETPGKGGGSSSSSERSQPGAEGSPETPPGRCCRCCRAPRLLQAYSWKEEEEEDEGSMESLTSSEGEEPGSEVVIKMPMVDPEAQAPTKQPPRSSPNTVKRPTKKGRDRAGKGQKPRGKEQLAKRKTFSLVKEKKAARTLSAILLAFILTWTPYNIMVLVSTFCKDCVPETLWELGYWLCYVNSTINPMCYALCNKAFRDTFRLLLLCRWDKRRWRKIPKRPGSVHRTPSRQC
# CHRM1 antagonist: blocks human M1 muscarinic receptor; P11229; CHO-K1 hM1, Fluo-8 calcium fluorescence, ACh EC80 antagonist; inhibition, % at 3 µM; 360,000 compounds, 1.3% hits; AID 588852;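 active means percent inhibition above its own plate's cutoff, namely the mean of that plate's compound wells plus 3 SD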;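 further: peak over basal fluorescence ratio during 140 s after agonist addition; 0% = ACh EC80 plus DMSO and 100% = DMSO alone without agonist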
# CHO-K1 Ca antag: nonselective inhibitor or artifact in parental CHO-K1 cells; ATP-induced calcium, Fluo-8 fluorescence; AID 602250; inhibition, % at 3 µM; 360,000 compounds, 0.6% hits;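 active means inhibition above a per-plate cutoff, the plate's mean sample inhibition plus 3 SD, cut at about 24% in these data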;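 further: 0% = DMSO plus EC80 ATP and 100% = DMSO alone without ATP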
# M1 PAM parental: counter-screen for M1 PAMs: effect in parental CHO-K1 cells. activation, % at 3 µM. ATP EC20, Fluo-8 calcium fluorescence; 0% at ATP EC20, 100% at ATP max. 360,000 compounds, 0.02% hits;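 active means activation above the run cutoff, the mean activation of all test compounds plus 3 SD, cut at about 40% in these data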;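 further: peak over basal fluorescence ratio in a 140 s read after ATP addition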
# M1 ag: activates human CHRM1 receptor; CHO-K1 hM1, Fluo-8 calcium fluorescence, agonist mode; 0% DMSO, 100% acetylcholine EC100; P11229; AID 588814; activation, % at 3 µM; 360,000 compounds, 0.33% hits;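 active means activation above the run's mean compound activation plus 3 SD, cut at about 16% in these data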;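 further: peak over basal fluorescence ratio within a 140 s kinetic read after compound addition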
# M1 ag parental: counter-screen for M1 agonists: effect in parental CHO-K1 cells | Fluo-8 calcium fluorescence; scaled to maximal ATP response, vehicle zero | activation, % at 3 µM | 360,000 compounds, 0.48% hits; in the data active means activation above about 15%;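 further: untransfected CHO-K1 host cells lacking M1 receptor as counterscreen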
# The depositor's hits bear a star.
SMILES,M1 PAM,CHRM1 antagonist,CHO-K1 Ca antag,M1 PAM parental,M1 ag,M1 ag parental
CCC(=O)N(Cc1cc(=O)[nH]c2ccccc12)c1ccccc1,-21.7,31.2*,-3.8,10.2,-6.9,0.6
COc1ccc(N(C(=O)CNS(=O)(=O)c2ccccc2)C(C(=O)NCc2ccco2)C(C)C)cc1 (configuration not stated),5.6,-3.1,-15.4,15.2,-6.6,0.7
CC(=O)Nc1ccc(Nc2ccc3nonc3c2[N+](=O)[O-])cc1,9.6,-7.6,-2.1,22.6,-6.1,1.6
Cc1cc(C)cc(N(C(=O)c2csnn2)C(C(=O)NC(C)(C)C)c2ccncc2)c1 (configuration not stated),10.8,-2.4,-18.3,24.8,-5.5,-0.3
CCCCS/C(=C(/C#N)C(N)=O)c1cc2c([nH]1)CCCC2,-25.4,25.0*,7.2,7.8,-6.2,-0.3
CC(=O)Nc1ccc(S(=O)(=O)N(C)c2ccc(OCC(=O)Nc3ccccc3C(C)=O)cc2)cc1,-15.5,35.5*,14.9,-18.6,-3.4,5.3
COC(=O)C1CCN(Cc2ccc(OCCCN3CCN(c4ccc([N+](=O)[O-])cc4)CC3)cc2)CC1,-24.6,47.9*,3.8,5.7,-5.3,13.1
COC(=O)c1[nH]c2ccc(Cl)cc2c1NC(=O)CCN1CCN(C2CCCCC2)CC1,-20.5,62.3*,-2.9,6.9,-5.5,0.0
COc1ccc(-c2ccc(SCC(=O)Nc3nccs3)nn2)cc1OC,-12.5,34.9*,2.3,-12.2,-1.3,4.4
CCC1(c2ccc(F)cc2)NC(=O)N(CC(=O)Nc2ccccc2Cl)C1=O (configuration not stated),2.6,-8.4,-8.0,-7.2,35.9*,15.3*
COc1cc(CNCCNC(=O)c2nonc2N)ccc1OCc1ccc(Cl)nc1,14.6,-0.2,-7.9,24.1,-10.7,19.9*
C[C@@H]1CN([C@H](C)CO)C(=O)CCCn2nncc2CO[C@H]1CN(C)S(=O)(=O)c1ccc2c(c1)OCCCO2,6.3,-3.7,-10.8,14.8,-7.0,0.6
NCC(c1ccco1)c1c[nH]c2ccccc12 (configuration not stated),2.8,-5.8,1.6,0.5,-4.0,-0.1
Cc1cc(N2CCN(c3ccccn3)CC2)n2nc(C)nc2n1,5.7,-2.5,11.8,-3.7,-1.5,-0.1
O=C(Nc1nc2ccccc2[nH]1)C1CC1,1.4,5.4,-4.7,-9.6,-2.4,-0.3
Clc1ccc(N2CCN(/N=C/c3cccnc3)CC2)cc1,3.8,-4.9,-8.2,11.7,-2.6,7.6
CN(C)CCCn1c(SCC(=O)N2c3ccccc3Sc3ccccc32)nc2ccccc2c1=O,-27.2,38.7*,-10.9,31.1,-14.9,0.0
COc1ccc(Cl)cc1C(=O)CSc1nnnn1C1CCCCC1,-16.3,26.9*,-1.2,5.2,-3.4,0.2
CCN(CC)CCNC(=O)C12CC3CC(C)(CC(C)(C3)C1)C2,-24.7,39.8*,-31.2,2.3,-12.1,1.4
CCOC(=O)C1C(=O)C=C(/C=C/c2ccc(N(C)C)cc2)CC1c1ccccc1 (configuration not stated),-6.6,21.2,13.8,6.1,18.3*,22.1*
CC(C)(C)OC(=O)[C@H](Cc1ccccc1)NC(=O)c1nc[nH]c1C(=O)NCC(=O)OCc1ccccc1,-7.3,7.0,-5.4,-13.5,-3.3,0.0
CCCCNc1c(-c2ccc(OC)c(Sc3ccc(OC)cc3)c2)nc2cnccn12,-2.7,7.2,3.5,-11.5,-0.5,1.6
CCSc1nc2cc(OC)c(OC)cc2c(=O)n1CCc1ccccc1,2.1,-4.0,-31.2,13.2,-1.9,-0.6
Cc1ccc(-n2c(=O)[nH]cc(C(=O)Nc3ccc4c(c3)OCCO4)c2=O)cc1C,-3.1,3.1,10.8,-6.1,-3.2,-0.5
COc1ccc(C(=O)/C=C2\C(=O)Nc3ccc(Br)cc32)cc1,11.9,20.2,13.3,9.3,19.2*,3.6
SMILES,M1 PAM,CHRM1 antagonist,CHO-K1 Ca antag,M1 PAM parental,M1 ag,M1 ag parental
COc1ccc(NC(=O)COc2ccc(N(C)S(=O)(=O)c3ccc(Cl)cc3)cc2)cc1OC,-13.4,38.3*,27.2*,-19.7,0.3,14.4
Cc1ccc(OCC(=O)N/N=C/C=C/c2ccco2)c(Br)c1,5.2,5.6,3.5,-23.6,0.2,0.3
CC(C)C12CN(C(=O)c3ccccc3[N+](=O)[O-])CC(C(C)C)(CN(C(=O)c3ccccc3[N+](=O)[O-])C1)C2=O,6.0,-13.5,-8.9,5.6,-5.9,0.8
Cc1cc(=O)n(C)c(=O)n1CCCCOc1cccc([N+](=O)[O-])c1,1.9,1.6,7.3,-2.1,-9.2,0.5
CNC(=O)/C(C#N)=C\c1cc(C)n(-c2ccc(N3CCOCC3)cc2)c1C,-14.2,4.9,30.6*,-14.9,-4.4,3.2
FC(F)C(F)(F)c1cc(-c2ccc(Cl)cc2)n[nH]1,-7.1,11.5,2.1,16.7,15.8,18.1*
Oc1ccccc1-c1cc(C(F)(F)C(F)F)[nH]n1,-13.4,10.5,-11.3,1.1,3.8,8.9
CC(CCc1ccccc1)NC(=O)CN1CCN(Cc2ccc(Cl)cc2)C1=O (configuration not stated),-6.9,6.1,28.3*,-10.8,-6.7,0.5
CC(=O)c1ccc(NS(=O)(=O)c2ccc(C)cc2)cc1,-4.2,-11.6,26.8*,-5.7,-2.8,-0.2
Cc1cc(C)n(C(=O)c2cccc(S(=O)(=O)N3CCOCC3)c2)n1,10.7,-10.3,6.2,19.7,-2.6,0.2
CCCNS(=O)(=O)c1cccc(C(=O)OCc2cc(=O)oc3cc(OC)ccc23)c1,-16.8,21.3,0.7,1.9,-3.2,15.8*
COc1ccc(CNC(=O)C(=O)NC2CC(C)(C)NC(C)(C)C2)cc1,4.3,-4.8,-1.0,2.9,-3.6,-0.4
CCCCCn1c(=S)[nH]c2cc(C(=O)N3CCN(C(=O)OCC)CC3)ccc2c1=O,-2.7,-0.8,-3.2,11.1,-9.8,1.8
Cc1cc([N+](=O)[O-])ccc1NC(=O)C(C)[n+]1ccccc1 (configuration not stated),-27.4,26.7*,3.1,5.2,-11.9,0.0
CC(C)(C)c1cc(C(=O)NNC(=O)Nc2ccccc2)n(Cc2ccccc2)n1,4.2,-8.3,2.1,6.2,-2.1,5.0
COc1ccc(S(=O)(=O)N2CCN(C(=O)c3cccnc3)CC2)cc1OC,4.1,-12.8,-10.2,9.2,-3.6,1.2
COC(=O)c1ccc(C(C(=O)NCc2ccccc2)N(Cc2cccs2)C(=O)c2cnccn2)cc1 (configuration not stated),-15.2,20.6*,9.6,6.0,2.9,4.2
CC(C)Oc1cccc(C(=O)C2CCCN(Cc3cccn3-c3ccccn3)C2)c1 (configuration not stated),-23.2,40.7*,-3.0,7.1,-4.4,6.0
COc1ccc2nc(NC(=O)c3ccc4ncsc4c3)sc2c1,4.0,-6.6,9.2,8.8,2.3,4.5
